Where a chain is given by its changes, count along the chain named.
Tests used:
Assay in all cases: PBM; 200 nM protein, PBS
Conditions in all cases: dsDNA, one strand shown
PRRX1 [1] = biological target: PRRX1 (Homo sapiens, UniProt P54821 80-166, F113S)
NKX2-6 [2] = biological target: T1, NKX2-6 (Homo sapiens, UniProt A6NCS4 118-204)
T1 sequence: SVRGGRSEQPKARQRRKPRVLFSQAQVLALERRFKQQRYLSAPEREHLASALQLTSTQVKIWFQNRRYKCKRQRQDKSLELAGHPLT

NKX2-6 [3] = biological target: T2, NKX2-6 (Homo sapiens, UniProt A6NCS4 118-204, F151L)
T2 sequence: T1 sequence with F34L

PRRX1 [4] = biological target: PRRX1 (Homo sapiens, UniProt P54821 80-166)
Chain of PRRX1 (Homo sapiens, UniProt P54821 80-166) (P54821 80-166): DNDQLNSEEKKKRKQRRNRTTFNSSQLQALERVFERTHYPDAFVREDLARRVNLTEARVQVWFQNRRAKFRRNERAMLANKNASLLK

VAX1 [5] = biological target: VAX1 (Homo sapiens, UniProt Q5SQQ9 86-172)
Chain of VAX1 (Homo sapiens, UniProt Q5SQQ9 86-172) (Q5SQQ9 86-172): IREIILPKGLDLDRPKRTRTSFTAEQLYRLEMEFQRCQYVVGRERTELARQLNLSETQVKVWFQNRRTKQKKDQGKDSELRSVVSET

ALX1 = ALX1 (Homo sapiens, UniProt Q15699 118-204, L144R)
Chain of ALX1 (Q15699 118-204 L144R): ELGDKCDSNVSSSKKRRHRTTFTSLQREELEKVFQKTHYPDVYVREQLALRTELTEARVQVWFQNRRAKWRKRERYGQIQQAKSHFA

MSX2 [6] = biological target: MSX2 (Homo sapiens, UniProt P35548 130-214, R199I)
Chain of MSX2 (Homo sapiens, UniProt P35548 130-214, R199I) (P35548 130-214 R199I): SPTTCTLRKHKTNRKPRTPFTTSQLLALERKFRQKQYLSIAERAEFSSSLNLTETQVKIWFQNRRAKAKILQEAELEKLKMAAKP

SHOX = SHOX (Homo sapiens, UniProt O15266 103-189, R173C)
Chain of SHOX (O15266 103-189 R173C): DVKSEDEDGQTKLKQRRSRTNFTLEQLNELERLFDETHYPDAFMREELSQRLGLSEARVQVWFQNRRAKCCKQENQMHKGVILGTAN

ALX3 [7] = biological target: ALX3 (Homo sapiens, UniProt O95076 139-225, L168V)
Chain of ALX3 (Homo sapiens, UniProt O95076 139-225, L168V) (O95076 139-225 L168V): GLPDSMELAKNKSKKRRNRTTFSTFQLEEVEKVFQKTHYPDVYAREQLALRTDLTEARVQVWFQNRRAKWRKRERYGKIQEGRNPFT

PAX4 = biological target: T3, PAX4 (Homo sapiens, UniProt O43316 9-242, R227W)
T3 sequence: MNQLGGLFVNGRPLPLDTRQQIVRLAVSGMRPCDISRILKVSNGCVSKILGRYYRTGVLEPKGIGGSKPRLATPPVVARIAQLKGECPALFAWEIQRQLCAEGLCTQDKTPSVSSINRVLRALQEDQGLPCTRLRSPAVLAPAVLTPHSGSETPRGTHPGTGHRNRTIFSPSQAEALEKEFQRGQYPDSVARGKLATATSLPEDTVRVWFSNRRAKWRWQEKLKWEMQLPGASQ

PITX2 = PITX2 (Homo sapiens, UniProt Q99697 72-157)
ALX3 [8] = biological target: ALX3 (Homo sapiens, UniProt O95076 139-225, N203Q)
Chain of ALX3 (Homo sapiens, UniProt O95076 139-225, N203Q) (O95076 139-225 N203Q): as the sequence (O95076 139-225 L168V) above, with V30L, N65Q counted along it

MSX2 [9] = biological target: MSX2 (Homo sapiens, UniProt P35548 130-214)
Chain of MSX2 (Homo sapiens, UniProt P35548 130-214) (P35548 130-214): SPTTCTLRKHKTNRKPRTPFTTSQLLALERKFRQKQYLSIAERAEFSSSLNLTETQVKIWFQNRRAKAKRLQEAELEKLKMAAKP

ALX3 [10] = biological target: ALX3 (Homo sapiens, UniProt O95076 139-225)
Chain of ALX3 (Homo sapiens, UniProt O95076 139-225) (O95076 139-225): as the sequence (O95076 139-225 L168V) above, with V30L counted along it

ALX3 [11] = biological target: ALX3 (Homo sapiens, UniProt O95076 139-225, L168Q)
Chain of ALX3 (Homo sapiens, UniProt O95076 139-225, L168Q) (O95076 139-225 L168Q): as the sequence (O95076 139-225 L168V) above, with V30Q counted along it

MSX2 [12] = biological target: MSX2 (Homo sapiens, UniProt P35548 130-214, F161Y)
Chain of MSX2 (Homo sapiens, UniProt P35548 130-214, F161Y) (P35548 130-214 F161Y): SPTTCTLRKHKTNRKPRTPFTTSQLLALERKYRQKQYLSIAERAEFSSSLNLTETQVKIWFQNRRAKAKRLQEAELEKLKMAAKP

ALX3 [13] = biological target: ALX3 (Homo sapiens, UniProt O95076 139-225, N203S)
Chain of ALX3 (Homo sapiens, UniProt O95076 139-225, N203S) (O95076 139-225 N203S): as the sequence (O95076 139-225 L168V) above, with V30L, N65S counted along it

HOXD13 [14] = biological target: HOXD13 (Homo sapiens, UniProt P35453 263-343, T313R)
Chain of HOXD13 (Homo sapiens, UniProt P35453 263-343, T313R) (P35453 263-343 T313R): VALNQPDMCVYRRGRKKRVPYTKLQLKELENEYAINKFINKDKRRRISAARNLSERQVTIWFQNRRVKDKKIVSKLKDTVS

HOXD13 [15] = biological target: HOXD13 (Homo sapiens, UniProt P35453 263-343)
Chain of HOXD13 (Homo sapiens, UniProt P35453 263-343) (P35453 263-343): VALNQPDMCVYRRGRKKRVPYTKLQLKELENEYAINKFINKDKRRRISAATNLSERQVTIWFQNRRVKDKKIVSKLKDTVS

HOXD13 [16] = biological target: HOXD13 (Homo sapiens, UniProt P35453 263-343, T313A)
Chain of HOXD13 (Homo sapiens, UniProt P35453 263-343, T313A) (P35453 263-343 T313A): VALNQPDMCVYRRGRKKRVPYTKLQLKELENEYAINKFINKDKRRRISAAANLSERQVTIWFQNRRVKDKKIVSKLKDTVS

VAX1 [17] = biological target: VAX1 (Homo sapiens, UniProt Q5SQQ9 86-172, T142I)
Chain of VAX1 (Homo sapiens, UniProt Q5SQQ9 86-172, T142I) (Q5SQQ9 86-172 T142I): as the sequence (Q5SQQ9 86-172) above, with T57I counted along it

VAX1 [18] = biological target: VAX1 (Homo sapiens, UniProt Q5SQQ9 86-172, K157R)
Chain of VAX1 (Homo sapiens, UniProt Q5SQQ9 86-172, K157R) (Q5SQQ9 86-172 K157R): as the sequence (Q5SQQ9 86-172) above, with K72R counted along it

HOXA2 = HOXA2 (Homo sapiens, UniProt O43364 129-215, R185T)
Chain of HOXA2 (O43364 129-215 R185T): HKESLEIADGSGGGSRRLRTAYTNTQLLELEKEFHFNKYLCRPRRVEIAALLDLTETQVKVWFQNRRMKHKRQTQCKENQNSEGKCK

Chain of PRRX1 (Homo sapiens, UniProt P54821 80-166, F113S) (P54821 80-166 F113S): as the sequence (P54821 80-166) above, with F34S counted along it

AGACGAGC
binding signal (PRRX1 [1]): 9.44 upbm affinity estimate (log intensity, higher = more binding, comparable within an allelic series) | binding signal (NKX2-6 [2]): 9.38 upbm affinity estimate (log intensity, higher = more binding, comparable within an allelic series) | binding signal (NKX2-6 [3]): 9.3 upbm affinity estimate (log intensity, higher = more binding, comparable within an allelic series) | binding signal (PRRX1 [4]): 9.6 upbm affinity estimate (log intensity, higher = more binding, comparable within an allelic series)

CCCAACGC
binding signal (PRRX1 [1]): 9.62 upbm affinity estimate (log intensity, higher = more binding, comparable within an allelic series) | binding signal (PRRX1 [4]): 9.3 upbm affinity estimate (log intensity, higher = more binding, comparable within an allelic series)

AGTGGTAA
binding signal (PRRX1 [1]): 10 upbm affinity estimate (log intensity, higher = more binding, comparable within an allelic series) | binding signal (VAX1 [5]): 9.41 upbm affinity estimate (log intensity, higher = more binding, comparable within an allelic series) | binding signal (PRRX1 [4]): 11.2 upbm affinity estimate (log intensity, higher = more binding, comparable within an allelic series)

TTAATCAA
binding signal (PRRX1 [1]): 11.1 upbm affinity estimate (log intensity, higher = more binding, comparable within an allelic series) | binding signal (ALX1): 11.2 upbm affinity estimate (log intensity, higher = more binding, comparable within an allelic series) | binding signal (PRRX1 [4]): 13.3 upbm affinity estimate (log intensity, higher = more binding, comparable within an allelic series)

AATTATAG
binding signal (PRRX1 [1]): 11.2 upbm affinity estimate (log intensity, higher = more binding, comparable within an allelic series) | binding signal (MSX2 [6]): 12.2 upbm affinity estimate (log intensity, higher = more binding, comparable within an allelic series) | binding signal (SHOX): 9.23 upbm affinity estimate (log intensity, higher = more binding, comparable within an allelic series) | binding signal (ALX3 [7]): 9.73 upbm affinity estimate (log intensity, higher = more binding, comparable within an allelic series) | binding signal (PAX4): 10.9 upbm affinity estimate (log intensity, higher = more binding, comparable within an allelic series)

GCTCCAGA
binding signal (PRRX1 [1]): 9.35 upbm affinity estimate (log intensity, higher = more binding, comparable within an allelic series) | binding signal (PRRX1 [4]): 9.02 upbm affinity estimate (log intensity, higher = more binding, comparable within an allelic series)

ACGTTGCG
binding signal (PRRX1 [1]): 9.5 upbm affinity estimate (log intensity, higher = more binding, comparable within an allelic series) | binding signal (PITX2): 7.94 upbm affinity estimate (log intensity, higher = more binding, comparable within an allelic series) | binding signal (PRRX1 [4]): 9.22 upbm affinity estimate (log intensity, higher = more binding, comparable within an allelic series)

AATTATGC
binding signal (PRRX1 [1]): 11.1 upbm affinity estimate (log intensity, higher = more binding, comparable within an allelic series) | binding signal (SHOX): 9.27 upbm affinity estimate (log intensity, higher = more binding, comparable within an allelic series)

ACGCCCCG
binding signal (PRRX1 [1]): 9.23 upbm affinity estimate (log intensity, higher = more binding, comparable within an allelic series) | binding signal (MSX2 [6]): 9.45 upbm affinity estimate (log intensity, higher = more binding, comparable within an allelic series) | binding signal (ALX3 [8]): 7.74 upbm affinity estimate (log intensity, higher = more binding, comparable within an allelic series) | binding signal (NKX2-6 [2]): 9.2 upbm affinity estimate (log intensity, higher = more binding, comparable within an allelic series) | binding signal (MSX2 [9]): 9.36 upbm affinity estimate (log intensity, higher = more binding, comparable within an allelic series) | binding signal (ALX3 [10]): 7.57 upbm affinity estimate (log intensity, higher = more binding, comparable within an allelic series) | binding signal (ALX3 [11]): 7.68 upbm affinity estimate (log intensity, higher = more binding, comparable within an allelic series) | binding signal (NKX2-6 [3]): 9.33 upbm affinity estimate (log intensity, higher = more binding, comparable within an allelic series) | binding signal (ALX3 [7]): 7.67 upbm affinity estimate (log intensity, higher = more binding, comparable within an allelic series) | binding signal (MSX2 [12]): 9.41 upbm affinity estimate (log intensity, higher = more binding, comparable within an allelic series) | binding signal (ALX3 [13]): 7.73 upbm affinity estimate (log intensity, higher = more binding, comparable within an allelic series) | binding signal (PRRX1 [4]): 9.08 upbm affinity estimate (log intensity, higher = more binding, comparable within an allelic series)

CCCAAAGG
binding signal (PRRX1 [1]): 9.18 upbm affinity estimate (log intensity, higher = more binding, comparable within an allelic series) | binding signal (HOXD13 [14]): 9.56 upbm affinity estimate (log intensity, higher = more binding, comparable within an allelic series) | binding signal (HOXD13 [15]): 9.54 upbm affinity estimate (log intensity, higher = more binding, comparable within an allelic series) | binding signal (HOXD13 [16]): 9.58 upbm affinity estimate (log intensity, higher = more binding, comparable within an allelic series) | binding signal (PRRX1 [4]): 9.15 upbm affinity estimate (log intensity, higher = more binding, comparable within an allelic series)

AGCCGGGC
binding signal (PRRX1 [1]): 8.99 upbm affinity estimate (log intensity, higher = more binding, comparable within an allelic series) | binding signal (ALX3 [8]): 7.69 upbm affinity estimate (log intensity, higher = more binding, comparable within an allelic series) | binding signal (ALX3 [10]): 7.71 upbm affinity estimate (log intensity, higher = more binding, comparable within an allelic series) | binding signal (VAX1 [5]): 7 upbm affinity estimate (log intensity, higher = more binding, comparable within an allelic series) | binding signal (ALX3 [11]): 7.68 upbm affinity estimate (log intensity, higher = more binding, comparable within an allelic series) | binding signal (ALX3 [7]): 7.64 upbm affinity estimate (log intensity, higher = more binding, comparable within an allelic series) | binding signal (VAX1 [17]): 7.24 upbm affinity estimate (log intensity, higher = more binding, comparable within an allelic series) | binding signal (ALX3 [13]): 7.72 upbm affinity estimate (log intensity, higher = more binding, comparable within an allelic series) | binding signal (PRRX1 [4]): 9.33 upbm affinity estimate (log intensity, higher = more binding, comparable within an allelic series) | binding signal (VAX1 [18]): 6.91 upbm affinity estimate (log intensity, higher = more binding, comparable within an allelic series)

ACTAATCA
binding signal (PRRX1 [1]): 10.9 upbm affinity estimate (log intensity, higher = more binding, comparable within an allelic series) | binding signal (HOXA2): 12.5 upbm affinity estimate (log intensity, higher = more binding, comparable within an allelic series) | binding signal (MSX2 [6]): 11.2 upbm affinity estimate (log intensity, higher = more binding, comparable within an allelic series) | binding signal (PRRX1 [4]): 13.2 upbm affinity estimate (log intensity, higher = more binding, comparable within an allelic series)

CGGCACCG
binding signal (PRRX1 [1]): 9.31 upbm affinity estimate (log intensity, higher = more binding, comparable within an allelic series) | binding signal (MSX2 [6]): 9.48 upbm affinity estimate (log intensity, higher = more binding, comparable within an allelic series) | binding signal (PITX2): 7.77 upbm affinity estimate (log intensity, higher = more binding, comparable within an allelic series) | binding signal (MSX2 [9]): 9.42 upbm affinity estimate (log intensity, higher = more binding, comparable within an allelic series) | binding signal (MSX2 [12]): 9.54 upbm affinity estimate (log intensity, higher = more binding, comparable within an allelic series) | binding signal (PRRX1 [4]): 9.57 upbm affinity estimate (log intensity, higher = more binding, comparable within an allelic series)
